# D2 PAM-1: positive allosteric modulators of human D2 dopamine receptor; P14416; HEK293 T-REx D2, calcium flux, EC20 dopamine potentiation; potentiation, % at 10 µM; AID 485347; actives 0.34% (n = 340,000);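 active = potentiation over 3 SD above the plate norm, cut at about 30% in these data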; also: 0% is about no effect
# Target sequence (P14416 whole entry, looked up): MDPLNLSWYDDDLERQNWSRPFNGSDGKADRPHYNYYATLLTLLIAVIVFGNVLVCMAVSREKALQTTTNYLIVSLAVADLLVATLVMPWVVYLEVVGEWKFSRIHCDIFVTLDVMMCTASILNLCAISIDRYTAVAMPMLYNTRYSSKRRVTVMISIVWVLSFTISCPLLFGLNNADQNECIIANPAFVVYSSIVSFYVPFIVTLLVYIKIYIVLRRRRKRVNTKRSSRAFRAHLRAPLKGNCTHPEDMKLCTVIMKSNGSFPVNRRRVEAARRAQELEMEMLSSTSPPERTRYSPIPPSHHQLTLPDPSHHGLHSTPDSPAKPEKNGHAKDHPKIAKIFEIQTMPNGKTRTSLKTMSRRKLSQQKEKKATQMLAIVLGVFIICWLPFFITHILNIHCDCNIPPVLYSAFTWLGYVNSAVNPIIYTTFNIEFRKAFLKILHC
#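 Calcium flux readout, no-wash dye, 1 read/s. Inducible HEK293 Trex D2 line, overnight 30 C. Compound alone 180 s (agonist flags), then EC20 dopamine, another 180 s to score potentiation.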
# D2 antagonist: D2 dopamine receptor (human) antagonism | inhibition, % at 10 µM | actives 2% (n = 340,000) | HEK293 TREx D2 cells, calcium flux, dopamine EC80; in the data active = inhibition above about 30%; inactive = below that, where a call was filed; also: 0% is about no effect
#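 Tetracycline-induced HEK293 TREx cells expressing D2 receptor forced-coupled to calcium signalling, loaded with no-wash calcium dye. Compounds added and calcium flux read 180 s, then dopamine added at EC80 and read a further 180 s.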
# D2 ag-1: activates the human D2 dopamine receptor | AID 624465 | DiscoveRx PathHunter D2 beta-arrestin, luminescence, 90 min; 100% = 57 uM dopamine signal | P14416 | actives 0.084% (n = 360,000) | activation, % (no concentration beside the values); in the data active = activation above about 40%
#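 Agonist mode: compounds alone added to overnight-plated D2 PathHunter cells for 90 min at 37 C, with 57 uM final dopamine (EC100) defining full response. Beta-arrestin recruitment detected by chemiluminescent reagent, read after 1 h at ambient temperature.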
# D2 ag-2: agonists of human D2 dopamine receptor; P14416; actives 0.53% (n = 340,000); activation, % at 2 µM; HEK293 T-REx D2 cells, calcium flux agonist mode;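 active = activation over 3 SD above normal in the single-dose calcium agonist read, cut at about 30% in these data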; also: 0% is about no effect
#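 Agonism is scored from calcium flux in a force-coupled, inducible HEK293 cell line expressing D2, read kinetically for 180 s after compound addition against dopamine controls.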
# D2 PAM-2: positive allosteric modulators of human D2 dopamine receptor; P14416; DiscoveRx D2 beta-arrestin cells, luminescence, 90 min; 100% = 57 uM dopamine signal; potentiation, % (no concentration beside the values); actives 0.23% (n = 360,000); in the data active = potentiation above about 50%
#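 D2 cells co-treated with compound plus 50 nM dopamine (EC20) for 90 min at 37 deg C to detect potentiation. Beta-arrestin recruitment was read as enzyme-fragment luminescence after 1 h at ambient temperature. Full response was set by 57 uM dopamine.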
# * hit, by the source's call; u = inconclusive; x = no result given. A selection: hits, their analogues and other compounds. The true share with any hit is near 2.4%.
SMILES,D2 PAM-1,D2 antagonist,D2 ag-1,D2 ag-2,D2 PAM-2
OCC1(Cc2ccccc2)CCN(C2CCN(c3ccccc3F)CC2)CC1,-30,47*,1,-1,-15
Brc1cnc(N2CCCC2)nc1N1CCOCC1,4,35*,-3,0,-2
CCSc1nnc2n(-c3cccc(C)c3)c(=O)c3c4c(sc3n12)CCCC4,-7,x,x,3,x
O=[N+]([O-])c1cc([N+](=O)[O-])c2n[nH]c(-c3ccccc3)c2c1,2,0,5,0,8
CCO[C@H]1OC(C(=O)Nc2ccccc2)=C[C@@H](c2csc3ccccc23)[C@@H]1CCCO,3,-17,-1,0,-1
O=C(N/N=C/c1ccccn1)C1CC1,-19,32*,-1,1,3
c1ccc2c(c1)OC(CCCN1CCCCC1)c1ccccc1S2 (stereo not drawn),-28,87*,-5,1,-31
Brc1ccc(Oc2ncc(CN3CCN(c4ccccc4)CC3)s2)cc1,-6,-4,45*,0,-2
Cc1ccc(S(=O)(=O)Nc2cc(=O)[nH]c3c2CCC3)cc1,-21,37*,-5,-3,-4
CCOc1ccccc1C(=O)N1CCN(CCc2ccccn2)CC1,3,x,x,x,x
CCOC(=O)C1CCN(C(=O)CCc2ccccc2)CC1,-4,-4,-4,0,-5
O=C1C[C@@H]2c3c(cccc3CN1Cc1ccccc1Br)C[C@@H](O)[C@H]2O,x,x,-3,x,-8
N/C(=N\OC(=O)c1ccco1)c1cccc([N+](=O)[O-])c1,-2,-5,u,1,81*
Cc1nn(Cc2ccccc2Cl)c(C)c1C(=O)NCC(c1cccs1)N1CCOCC1 (stereo not drawn),x,x,3,x,10
S=C(Nc1ccc(Cl)cc1)NC1CCCCC1,-4,-7,0,5,-5
Cc1cccc(NC(=O)c2nc[nH]c2C(=O)N2CCC(C)CC2)c1,-25,39*,0,-1,-27
COc1ccccc1CCN1CCCC(CN(C)C(=O)c2ccoc2)C1 (stereo not drawn),-11,42*,-2,0,-27
CCN(CC)S(=O)(=O)c1cc(NC(=O)C(C)N2CCN(Cc3ccc4c(c3)OCO4)CC2)ccc1C (stereo not drawn),-26,84*,-5,-1,-53
CCOC(=O)C(Cc1c[nH]c2ccccc12)NC(=O)COc1ccc(Cl)c(C)c1 (stereo not drawn),1,x,x,-2,x
CCC1(c2ccc(Cl)cc2)NC(=O)N(CC(=O)NCc2ccc(F)cc2)C1=O (stereo not drawn),3,-15,2,0,-5
COc1ccc(C(=O)NCC2OCCc3ccccc32)cc1OC (stereo not drawn),-4,4,-2,1,-8
CN(C)CCCN1c2ccccc2CCc2ccccc21,-29,60*,-7,-2,-38
CCCCn1c(N)c(N(CC)C(=O)c2cccc(F)c2)c(=O)[nH]c1=O,-3,-2,-5,4,-4
CCCC(C)c1nnc(NC(=O)CS(=O)(=O)Cc2ccccc2)s1 (stereo not drawn),30*,-2,2,0,9
CCN1CCN(C(=O)c2ccc3c(c2)N(Cc2ccccc2)C(=O)c2ccccc2S3(=O)=O)CC1,-23,40*,-2,0,-13
SMILES,D2 PAM-1,D2 antagonist,D2 ag-1,D2 ag-2,D2 PAM-2
CN1CCN(CCC=C2c3ccccc3Sc3ccc(S(=O)(=O)N(C)C)cc32)CC1,-17,77*,1,1,-3
C=CCn1c(=O)/c(=C/c2ccc(Cl)cc2)s/c1=C(\C#N)c1nnc2n1CCCCC2,x,x,-1,x,5
O=C(c1ccc(CSc2nc3ccncc3n2Cc2cccc(F)c2)cc1)N1CCCCC1,23,x,x,0,x
CCOC(=O)C1CCN(c2c(NCCN3CCN(c4ccccc4)CC3)c(=O)c2=O)CC1,-18,-7,-4,37*,-7
CCCCOc1ccc(CN(C)c2ncnc(N)n2)cc1,-4,31*,-1,0,-3
COc1ccccc1/C=C/CN1CCC(Oc2ccc(C(=O)N3CCCCC3)cc2)CC1,-35,69*,1,0,-34

# Screening data deposited in PubChem by National Center for Advancing Translational Sciences (NCATS).
